According to PubChem BioAssay (NCATS):
Results filed as inconclusive are left out. Active and inactive are the calls of the source. The call rests on the fitted dose curve; in most records, active means well fitted inhibition curve with a large enough effect in the repeat runs; inconclusive means weak or mixed curves; inactive means no such curve, though single readings can be large or run the other way.

molecular target: Cytochrome P450 2C9 (Homo sapiens) (UniProt P11712); assay: Cytochrome P450 family 2 subfamily C member 9 (CYP2C9) small molecule antagonists: luciferase biochemical (cell-free) qHTS assay (AID 1645842); settings: P450-Glo CYP2C9 enzyme assay, luciferin luminescence; series mostly up to 57.4 µM; further: nearly all actives have a fitted effect of over 55% in size
Sequence (P11712 whole entry, looked up): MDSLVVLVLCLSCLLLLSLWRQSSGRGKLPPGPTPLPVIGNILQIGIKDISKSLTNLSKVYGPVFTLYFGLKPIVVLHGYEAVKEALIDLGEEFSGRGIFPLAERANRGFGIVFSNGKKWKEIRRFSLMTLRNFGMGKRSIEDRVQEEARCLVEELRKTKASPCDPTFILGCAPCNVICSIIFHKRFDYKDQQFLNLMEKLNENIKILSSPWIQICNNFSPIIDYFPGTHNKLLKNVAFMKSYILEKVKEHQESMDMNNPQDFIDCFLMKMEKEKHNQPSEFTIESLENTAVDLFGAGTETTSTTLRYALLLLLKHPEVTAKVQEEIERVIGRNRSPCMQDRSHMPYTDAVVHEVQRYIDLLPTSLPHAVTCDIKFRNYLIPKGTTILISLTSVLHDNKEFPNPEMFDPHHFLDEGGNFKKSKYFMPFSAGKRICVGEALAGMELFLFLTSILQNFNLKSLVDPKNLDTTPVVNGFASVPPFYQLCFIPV
Procedure: National Center for Advancing Translational Sciences [NCATS] Assay Overview: Cytochrome P450 (CYP) enzymes are membrane-bound hemeproteins that play a key role in metabolism of drugs and xenobiotics. Assaying the effect of chemicals on CYP isozymes is useful to minimize the adverse drug reactions and toxicities in drug development process. Chemical compounds were tested for their effect on CYP enzyme activities by using P450-Glo (TM) screening systems (Promega Corporation, Madison, WI). These systems provide a luminescent method containing proluciferin substrates and are converted to luciferin products by CYP isozymes. The luciferin products formed are detected with a luciferin detection reagent, and the amount of light produced is proportional to CYP activity. P450-Glo (TM) CYP2C9 screening system (Catalog. No. V9790) was used to detect the compounds that interfere in CYP2C9 activity.
Assay Protocol Summary: Two ul of enzyme-substrate mix supplemented with 0.4% Bovine Serum Albumin was dispensed into medium binding white/solid 1536-well plates (Greiner Bio-One North America Inc., Monroe, NC) using a Flying Reagent Dispenser (FRD, Aurora Discovery, San Diego, CA). […] The assay plates were incubated at room temperature for 10 min. Then 2 ul of NADPH regeneration solution was added to each well of the assay plates using an FRD and incubated at 37C for 1 h. The reaction was stopped by adding 4 ul of detection reagent using an FRD and after 20 min incubation at room temperature, the luminescence signal was measured using a ViewLux plate reader (Perkin Elmer, Shelton, CT). Data were expressed as relative luminescence units.
Potency means the concentration at half of the fitted maximal effect.

Structure (SMILES)	Potency
CCc1ccc(C2=CC(c3c(F)cccc3Cl)n3c(nc4ccccc43)N2)cc1 (stereo not given)	5.35 µM (active)
COc1ccc2c(c1)CCc1sc(NC(=O)c3cccc(Br)c3)nc1-2	5.35 µM (active)
Cc1ccc(OCC(=O)Nc2cccc(OCc3cc(=O)n4cccc(C)c4n3)c2)cc1C	0.756 µM (active)
COc1ccc(CC(=O)Nc2c(C(=O)N3CCN(c4ccccc4F)CC3)oc3ccccc23)cc1OC	inactive
CCc1ccc(-n2c(SCc3ccccc3F)nc3[nH]ncc3c2=O)cc1	4.77 µM (active)
COc1ccc(CCNC(=O)Cn2nc(C)c3c(C)n(-c4ccc(C)cc4)nc3c2=O)c(OC)c1	8.49 µM (active)
CNS(=O)(=O)c1ccc(Cc2c(-c3cccc(-c4ccccc4)c3)[nH]n(-c3nc(C(=O)O)cs3)c2=O)cc1	21.3 µM (active)
Cc1ccc(/C=C2\C(=O)C3(C)CCC2C3(C)C)cc1 (stereo not given)	8.49 µM (active)
CCOc1ccccc1NC(=O)Nc1nnc(N2CCCC(C)C2)s1 (stereo not given)	10.7 µM (active)
CCOc1cc(CNC(=O)c2ccc(C)c(NC(=O)c3nsc4ccccc34)c2)ccc1OC	1.51 µM (active)
Cc1ccc(S(=O)(=O)NC2CCC(C(C)(C)C)CC2)cc1 (stereo not given)	2.68 µM (active)
CC(NC(=O)C(=O)Nc1c2c(nn1-c1ccccc1)CSC2)c1ccccc1 (stereo not given)	3.38 µM (active)
Cc1cccc(Cn2c(SCc3ccc(C(=O)N4CCC(C)CC4)cc3)nc3ccncc32)c1	4.77 µM (active)
C#C[C@]1(O)CC[C@@H]2[C@@H]3CCC4=CCCC[C@@H]4[C@H]3C(=C)C[C@@]21CC	3.38 µM (active)
NS(=O)(=O)c1ccc(Cc2c(-c3cccc(-c4ccccc4)c3)nn(-c3nc(C(=O)O)cs3)c2C2CC2)cc1	23.9 µM (active)
COc1ccccc1Nc1nc(-c2ccccc2F)nc2ccccc12	12 µM (active)
Cc1ccc(-n2c(SCc3ccccc3F)nc3[nH]ncc3c2=O)cc1C	13.5 µM (active)
Oc1ccc(C2(c3ccccc3F)CCC(F)(F)CC2)cc1	2.13 µM (active)
CCC(/C=C/[C@@H](C)[C@H]1CCC2C3CC=C4C[C@@H](O)CC[C@]4(C)C3CC[C@@]21C)C(C)C (stereo not given in full)	inactive
CC1=C(C(=O)Nc2cccc(CN)c2)C(c2ccccc2Cl)N=C(Nc2nc3ccccc3o2)N1 (stereo not given)	5.35 µM (active)

Structure (SMILES)	Potency
CC(C)[C@H]1CC[C@H](C)C[C@H]1O	inactive
CCCCCCCCCCCCCCCCNc1ccc(C(=O)O)cc1	inactive
Cc1ccc(CSc2nc3ccncc3n2Cc2nc(-c3ccccc3C)oc2C)cc1	7.56 µM (active)
Cc1ccc([S+](=O)([O-])NC2(c3ccccc3)CCCCC2)cc1	2.68 µM (active)
COc1cc(C(c2c(C)[nH][nH]c2=O)c2c(C)[nH][nH]c2=O)ccc1OC(=O)c1ccccc1OC	8.49 µM (active)
CCOc1ccc(C(NC(=O)c2cc(OC)c(OC)c(OC)c2)c2cc(Cl)c3cccnc3c2O)cc1 (stereo not given)	30.1 µM (active)
COc1ccc(CNC(=O)c2nc(SCc3ccccc3F)ncc2Cl)cc1	inactive
Cc1cccc(NC(=O)Cn2cc(C(=O)c3ccco3)c3ccccc32)c1C	3.01 µM (active)
Cc1cncn1CCc1nc2c3ccccc3nc(SCC(=O)Nc3cccc(Cl)c3)n2n1	0.425 µM (active)
Cc1ccc(C)c(NC(=O)Cn2cc(C(=O)c3ccco3)c3ccccc32)c1	inactive
CC1=C(C(=O)Nc2cccc(-c3nn[nH]n3)c2)C(c2ccccc2Cl)N=C(Nc2nc3ccccc3o2)N1 (stereo not given)	0.536 µM (active)
CC(=O)C1=C(c2ccc(Cl)c(Cl)c2)N(C(C)=O)n2cnnc2S1	2.39 µM (active)
CCOC(=O)c1ccc(N2C(=O)c3n[nH]c(-c4ccco4)c3C2c2ccc(C)cc2)cc1 (stereo not given)	2.39 µM (active)
O=C(CSc1nc2ccccc2n1Cc1cccc(Cl)c1)N1CCN(c2ccc(F)cc2)CC1	3.38 µM (active)
CCn1cc(/C=C(\NC(=O)c2ccc(C)cc2)C(=O)NCCCn2ccnc2)c2ccccc21	1.34 µM (active)
COc1ccc(CCNc2nc(SCc3cccc(F)c3)nc3ccccc23)cc1OC	0.756 µM (active)
CCCCCCCCC=CCCCCCCCC(=O)NCCOC(=O)CC(C(=O)O)S(=O)(=O)O (stereo not given)	8.49 µM (active)
Cc1ccc(-n2ncc3c(NCCCn4ccnc4)ncnc32)cc1Cl	0.601 µM (active)
COC(=O)Cc1ccc(NC(=O)C2=C(C)NC(Nc3nc4ccccc4o3)=NC2c2ccccc2Cl)cc1 (stereo not given)	0.756 µM (active)
COc1ccccc1OCCn1c(NC(=O)c2ccccc2Cl)nc2ccccc21	3.79 µM (active)
